Target: T1, Ephrin type-B receptor 3 (Homo sapiens) (UniProt P54753)
T1 sequence (whole entry): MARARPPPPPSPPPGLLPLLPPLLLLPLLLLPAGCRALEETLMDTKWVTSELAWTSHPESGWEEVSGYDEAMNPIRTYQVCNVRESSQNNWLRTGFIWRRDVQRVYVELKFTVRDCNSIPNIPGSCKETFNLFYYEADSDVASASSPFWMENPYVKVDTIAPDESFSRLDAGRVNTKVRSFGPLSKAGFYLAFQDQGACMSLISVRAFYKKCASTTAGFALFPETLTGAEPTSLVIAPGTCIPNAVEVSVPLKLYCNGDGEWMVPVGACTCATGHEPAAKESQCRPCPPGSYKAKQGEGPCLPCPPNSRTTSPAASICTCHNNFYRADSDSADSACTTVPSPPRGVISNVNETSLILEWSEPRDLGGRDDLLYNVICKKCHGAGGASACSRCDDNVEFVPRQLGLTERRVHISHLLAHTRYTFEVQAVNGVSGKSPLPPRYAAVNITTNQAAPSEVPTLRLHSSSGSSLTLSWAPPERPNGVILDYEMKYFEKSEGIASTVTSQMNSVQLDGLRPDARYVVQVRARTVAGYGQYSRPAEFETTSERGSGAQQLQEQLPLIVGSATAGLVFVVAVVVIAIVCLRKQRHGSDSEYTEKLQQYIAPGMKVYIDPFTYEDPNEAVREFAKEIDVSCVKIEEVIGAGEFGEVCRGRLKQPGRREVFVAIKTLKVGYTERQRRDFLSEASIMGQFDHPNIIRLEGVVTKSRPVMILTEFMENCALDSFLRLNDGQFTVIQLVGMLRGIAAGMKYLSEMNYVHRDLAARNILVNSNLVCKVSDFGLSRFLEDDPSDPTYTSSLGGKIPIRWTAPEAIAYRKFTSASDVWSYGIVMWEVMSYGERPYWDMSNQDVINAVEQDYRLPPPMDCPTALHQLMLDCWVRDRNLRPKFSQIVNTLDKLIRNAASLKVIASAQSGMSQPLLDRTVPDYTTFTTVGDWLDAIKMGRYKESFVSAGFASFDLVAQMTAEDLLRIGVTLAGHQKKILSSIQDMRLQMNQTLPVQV
Conditions: at 0.1 µM

| Compound | inhibition [%] |
| --- | --- |
| CN(C)C(=O)O[C@@H]1CN[C@@H](C#Cc2cc3ncnc(Nc4ccc(OCc5cccc(F)c5)c(Cl)c4)c3s2)C1 | 2.5 |
| N#Cc1c(NC(=O)c2ccccc2F)sc2c1CCCC2 | 3.63 |
| Cc1ccc2c(-c3ccnc(Nc4ccc5c(c4)OCCO5)n3)c(-c3ccc(C(F)(F)F)cc3)nn2n1 | -0.21 |
| COc1cccc(-n2nc(C)c3c(N/N=C(\C)c4ccncc4)ncnc32)c1 | 1.98 |
| NS(=O)(=O)c1ccc(N/N=C2\C(=O)Nc3ccc(Cl)cc32)cc1 | 3.51 |
| CCOc1nccc2c1nc(-c1nonc1N)n2CC | 1.72 |
| Cc1ccc(C(=O)NC2CC2)cc1-c1ccc2[nH]ncc2c1 | -8.95 |
| c1ccc(Nc2ncc(-c3ccccc3)o2)cc1 | 2.14 |
| Cc1cc(Cl)cc2c1NC(=O)C2=NNc1ccc(S(N)(=O)=O)cc1 | 3.65 |
| O=C1Nc2ccccc2/C1=C/Nc1ccc2[nH]c(=O)[nH]c2c1 | 6.46 |
| Nc1nccc(-c2c(-c3ccc(F)cc3)ncn2CCCN2CCOCC2)n1 | 5.73 |
| [O-][S+]1CCN(Cc2ccc(-c3ccc4ncnc(Nc5ccc(OCc6ccccc6)c(Cl)c5)c4c3)o2)CC1 | 0.63 |
| NS(=O)(=O)c1cccc(-c2cc3ccncc3cc2OCc2ccccc2)c1 | 6.23 |
| CCCN1CCCC(c2ccc(Nc3nc(Nc4cc(F)ccc4C(N)=O)c4cc[nH]c4n3)c(OC)c2)C1 (stereo not drawn) | 6.2 |
| OCc1ccc(-c2nc(-c3ccccn3)c(-c3ccc4c(c3)OCO4)[nH]2)cc1 | 5.72 |
| COc1ccc(-c2nn3ncccc3c2-c2ccnc(Nc3cccc(C(F)(F)F)c3)n2)cc1 | 3.95 |
| O=C1Nc2ccc(-c3cccnc3)cc2C1=Cc1cc(Br)c(O)c(Br)c1 | 4.6 |

| Compound | inhibition [%] |
| --- | --- |
| CN(C)c1cc2c(Nc3ccc4c(cnn4Cc4ccccc4)c3)ncnc2cn1 | 4.69 |
| CCS(=O)(=O)c1ccc(OC)c(Nc2nccc(N(C)c3ccc4c(C)n[nH]c4c3)n2)c1 | 2.23 |
| COC(=O)c1cncc(/C=C/c2c(C)cc(O)cc2C)c1 | 6.09 |
| O=S(=O)(CCOCc1ccc(-c2ccc3ncnc(Nc4ccc(OCc5cccc(F)c5)c(Cl)c4)c3c2)o1)c1ccccc1 | -0.47 |
| O=C(Nc1ccc(Oc2ccc3[nH]c(NC(=O)c4ccco4)nc3c2)cc1)Nc1cc(C(F)(F)F)ccc1F | 2.25 |
| Cc1cc(-c2ccccn2)cc(C)c1/C=C/c1cncc(-c2nn[nH]n2)c1 | 2.22 |
| Cc1cc(O)cc(C)c1/C=C/c1cncc(C(=O)N(C)C)c1 | 5.26 |
| CS(=O)(=O)Nc1cccc(-c2ccc3c(NC(=O)C4CC4)n[nH]c3c2)c1 | 4.48 |
| CN(C)CCCn1c(-c2nonc2N)nc2cnccc21 | 5.3 |
| CCn1c(-c2nonc2N)nc2c(C#CC(C)(C)O)nc(OCCNC)cc21 | -3.04 |
| Cc1ccc2c(c1)/C(=N/Nc1ccc(S(N)(=O)=O)cc1)C(=O)N2 | 2.46 |
| Cc1ccc2c(-c3ccnc(Nc4cccc(C(F)(F)F)c4)n3)c(-c3ccccc3)nn2n1 | 3.61 |
| FC(F)(F)c1ccc(-c2nn3ncccc3c2-c2ccnc(Nc3ccc4c(c3)OCCO4)n2)cc1 | -5.93 |
| Cc1ccc(Nc2ccnc(Nc3cccc(C(N)=O)c3)n2)cc1O | 0.29 |
| COc1cc2ncnc(Nc3ccc4c(cnn4Cc4ccccc4)c3)c2cc1OC | 2.93 |
| Cc1nc(-c2ccccc2)n2nc(NCCCN3CCOCC3)ncc12 | 2.93 |
| COc1ccc2ncnc(Nc3ccc(OCc4ccccc4)cc3)c2c1 | 4.29 |

Target: T1, Ephrin type-B receptor 3 (Homo sapiens)
Conditions: at 1 µM

| Compound | inhibition [%] |
| --- | --- |
| CN(C)C(=O)O[C@@H]1CN[C@@H](C#Cc2cc3ncnc(Nc4ccc(OCc5cccc(F)c5)c(Cl)c4)c3s2)C1 | -1.81 |
| N#Cc1c(NC(=O)c2ccccc2F)sc2c1CCCC2 | 0.77 |
| Cc1ccc2c(-c3ccnc(Nc4ccc5c(c4)OCCO5)n3)c(-c3ccc(C(F)(F)F)cc3)nn2n1 | 2.22 |
| COc1cccc(-n2nc(C)c3c(N/N=C(\C)c4ccncc4)ncnc32)c1 | 0.96 |
| NS(=O)(=O)c1ccc(N/N=C2\C(=O)Nc3ccc(Cl)cc32)cc1 | 2.43 |
| CCOc1nccc2c1nc(-c1nonc1N)n2CC | 2.82 |
| Cc1ccc(C(=O)NC2CC2)cc1-c1ccc2[nH]ncc2c1 | -5.96 |
| c1ccc(Nc2ncc(-c3ccccc3)o2)cc1 | 6.32 |
| Cc1cc(Cl)cc2c1NC(=O)C2=NNc1ccc(S(N)(=O)=O)cc1 | 1.13 |
| O=C1Nc2ccccc2/C1=C/Nc1ccc2[nH]c(=O)[nH]c2c1 | 5.55 |
| Nc1nccc(-c2c(-c3ccc(F)cc3)ncn2CCCN2CCOCC2)n1 | 3.41 |
| [O-][S+]1CCN(Cc2ccc(-c3ccc4ncnc(Nc5ccc(OCc6ccccc6)c(Cl)c5)c4c3)o2)CC1 | 1.88 |
| NS(=O)(=O)c1cccc(-c2cc3ccncc3cc2OCc2ccccc2)c1 | 4.28 |
| CCCN1CCCC(c2ccc(Nc3nc(Nc4cc(F)ccc4C(N)=O)c4cc[nH]c4n3)c(OC)c2)C1 (stereo not drawn) | -1.82 |
| OCc1ccc(-c2nc(-c3ccccn3)c(-c3ccc4c(c3)OCO4)[nH]2)cc1 | 3.87 |
| COc1ccc(-c2nn3ncccc3c2-c2ccnc(Nc3cccc(C(F)(F)F)c3)n2)cc1 | 4.5 |
| O=C1Nc2ccc(-c3cccnc3)cc2C1=Cc1cc(Br)c(O)c(Br)c1 | 2.28 |

| Compound | inhibition [%] |
| --- | --- |
| CN(C)c1cc2c(Nc3ccc4c(cnn4Cc4ccccc4)c3)ncnc2cn1 | 1.55 |
| CCS(=O)(=O)c1ccc(OC)c(Nc2nccc(N(C)c3ccc4c(C)n[nH]c4c3)n2)c1 | 6.04 |
| COC(=O)c1cncc(/C=C/c2c(C)cc(O)cc2C)c1 | 11.8 |
| O=S(=O)(CCOCc1ccc(-c2ccc3ncnc(Nc4ccc(OCc5cccc(F)c5)c(Cl)c4)c3c2)o1)c1ccccc1 | 3.29 |
| O=C(Nc1ccc(Oc2ccc3[nH]c(NC(=O)c4ccco4)nc3c2)cc1)Nc1cc(C(F)(F)F)ccc1F | 24.2 |
| Cc1cc(-c2ccccn2)cc(C)c1/C=C/c1cncc(-c2nn[nH]n2)c1 | 4.35 |
| Cc1cc(O)cc(C)c1/C=C/c1cncc(C(=O)N(C)C)c1 | 5.69 |
| CS(=O)(=O)Nc1cccc(-c2ccc3c(NC(=O)C4CC4)n[nH]c3c2)c1 | -3.94 |
| CN(C)CCCn1c(-c2nonc2N)nc2cnccc21 | 2.05 |
| CCn1c(-c2nonc2N)nc2c(C#CC(C)(C)O)nc(OCCNC)cc21 | 4 |
| Cc1ccc2c(c1)/C(=N/Nc1ccc(S(N)(=O)=O)cc1)C(=O)N2 | -0.26 |
| Cc1ccc2c(-c3ccnc(Nc4cccc(C(F)(F)F)c4)n3)c(-c3ccccc3)nn2n1 | 9.16 |
| FC(F)(F)c1ccc(-c2nn3ncccc3c2-c2ccnc(Nc3ccc4c(c3)OCCO4)n2)cc1 | -4.69 |
| Cc1ccc(Nc2ccnc(Nc3cccc(C(N)=O)c3)n2)cc1O | -0.39 |
| COc1cc2ncnc(Nc3ccc4c(cnn4Cc4ccccc4)c3)c2cc1OC | 4.39 |
| Cc1nc(-c2ccccc2)n2nc(NCCCN3CCOCC3)ncc12 | 3.76 |
| COc1ccc2ncnc(Nc3ccc(OCc4ccccc4)cc3)c2c1 | 1.66 |

Source: ChEMBL document CHEMBL1961873, “Compounds: GSK PKIS; Assays: Nanosyn kinase panel” (2012)
